# A selection: hits, their analogues and other compounds. The true share with any hit is near 10%.
# 12-hLO inh: inhibitors of human 12-lipoxygenase (ALOX12). P18054. purified 12-hLO, xylenol orange hydroperoxide absorbance. Potency, µM (highest dose often 57.1 µM), without a hit: at the top dose activity change, negative = inhibition, usual class: inhibitors. hit rate 0.12% among 150,000. AID 1452; active = well fitted inhibition curve with a large enough effect; inconclusive = small, poorly fitted or top-dose-only effect; note: potency is the fitted concentration of half-maximal effect; nearly all actives have a fitted effect of over 55% in size
#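 Hydroperoxide formation by human 12-lipoxygenase from 40 uM arachidonic acid was followed colorimetrically via ferric-xylenol orange complex, using the 573/405 nm absorbance ratio. Enzyme concentration was 150 nM, with 30 min reaction at room temperature.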
# PNC inhibitor: inhibitors of perinucleolar compartment assembly. PC3M PTB-GFP, PNC prevalence imaging, 16 h; hits give low values. activity change (PNC), negative = inhibition, % at 10 µM. hit rate 3.1% among 140,000. AID 2417;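 active = readout at or below -70, meaning at least 70% loss of cells showing the perinucleolar compartment, a nuclear body marking cancer cells; inconclusive = readout between -30 and a set limit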;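 note: plate controls were DMSO wells for no effect and camptothecin positive control wells for full effect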
#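 PC3M cells stably expressing PTB-GFP, 750–1000 cells/well, treated 16 h at 37 °C with compound (23 nl of library stock), in duplicate. After paraformaldehyde fixation and Hoechst stain, imaged at 20x; PNC prevalence scored by image analysis.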
# HPGD inh: inhibitors of human 15-hydroxyprostaglandin dehydrogenase (HPGD); P15428; purified HPGD, NADH fluorescence kinetic, PGE2 substrate; Potency, µM, without a hit: at the top dose activity change, negative = inhibition, most hits filed as inhibitors; hit rate 4.3% among 150,000; note: potency is the fitted concentration of half-maximal effect
# Target sequence (P15428 whole entry, looked up): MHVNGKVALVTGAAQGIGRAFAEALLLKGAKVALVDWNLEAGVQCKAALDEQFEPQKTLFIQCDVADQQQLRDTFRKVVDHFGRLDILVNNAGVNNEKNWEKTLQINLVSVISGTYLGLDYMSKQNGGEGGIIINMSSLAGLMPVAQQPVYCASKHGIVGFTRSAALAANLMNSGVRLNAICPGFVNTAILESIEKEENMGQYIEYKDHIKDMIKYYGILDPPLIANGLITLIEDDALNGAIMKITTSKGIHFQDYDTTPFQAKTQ
#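 20 nM HPGD preincubated 15 min at room temperature with compound in 50 mM Tris-HCl pH 8, 0.01% Tween 20. Started with 1 mM NAD+ and 30 uM prostaglandin E2; NADH fluorescence (360/450 nm) read 5 times over 30-s intervals, last minus first.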
# ALDH1A1 block: blocks purified human ALDH1A1 activity; hit rate 7.3% among 220,000; P00352; Potency, µM (series often up to 75.3 µM), without a hit: top-dose activity, negative = inhibition, usual class: inhibitors; Purified ALDH1A1, NADH fluorescence, propionaldehyde substrate;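 note: potency is the fitted concentration of half-maximal effect; plate controls were no enzyme wells and a reference inhibitor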
# Target sequence (P00352 whole entry, looked up): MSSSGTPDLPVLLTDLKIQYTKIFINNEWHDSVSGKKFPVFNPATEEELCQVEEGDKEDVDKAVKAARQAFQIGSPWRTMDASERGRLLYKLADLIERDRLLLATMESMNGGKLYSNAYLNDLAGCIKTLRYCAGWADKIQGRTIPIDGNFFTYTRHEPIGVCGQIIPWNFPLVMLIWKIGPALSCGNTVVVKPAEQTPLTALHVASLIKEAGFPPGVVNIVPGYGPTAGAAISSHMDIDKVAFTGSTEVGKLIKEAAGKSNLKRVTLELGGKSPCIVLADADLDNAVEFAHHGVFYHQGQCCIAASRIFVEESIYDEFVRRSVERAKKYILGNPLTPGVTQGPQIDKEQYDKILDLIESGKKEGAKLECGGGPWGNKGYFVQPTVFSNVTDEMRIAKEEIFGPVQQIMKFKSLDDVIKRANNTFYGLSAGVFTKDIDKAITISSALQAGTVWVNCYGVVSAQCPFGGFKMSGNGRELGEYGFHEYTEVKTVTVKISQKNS
# LMNA splice mod: LMNA splicing modulation; Potency, µM (top dose mostly 46.1 µM), without a hit: at the top dose ratio change, negative = inhibition, actives largely listed as inhibitors; HeLa LMNA splicing GFP/RFP minigene ratio, 48 h; hit rate 0.01% among 200,000; AID 1487; active = well fitted inhibition curve with a large enough effect in the signal ratio, with a control signal flat, not every such curve was filed as active; inconclusive = small, poorly fitted or top-dose-only effect, or effect the other way, or a change in a side signal; the % refers to the signal ratio; note: potency is the fitted concentration of half-maximal effect
#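 Read-out is the ratio of GFP to DsRed2 object intensity, acquired by 488 nm laser-scanning cytometry on HeLa lamin A-EGFP minigene reporter cells. Compound incubation 48 hrs at 37 °C in Opti-MEM with 2% FBS; DMSO 0.5% final.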
# * hit, by the source's call; ? = inconclusive; . = not tested or not shown; [ ] = remark or other dose. Unless noted, calls come from the whole dose curve; as a rule, active = well fitted inhibition curve with a large enough effect (not every such curve was filed as active); inconclusive = small, poorly fitted or top-dose-only effect, or another doubt; inactive = no such curve, though single readings can be large or run the other way. Unless noted, % is set by controls: 0 for no effect and ±100 for the full control effect.
SMILES,12-hLO inh,PNC inhibitor,HPGD inh,ALDH1A1 block,LMNA splice mod
Cc1nnc(N2C(=O)C(O)=C(C(=O)c3ccco3)C2c2ccc(C(C)(C)C)cc2)s1 (stereo unspecified),6.5%,-108.6*,-5.5%,0.4%,-1.1%
c1ccc(Cc2nnc3sc(C4COc5ccccc5O4)nn23)cc1 (stereo unspecified),-4.7%,?,14.1µM*,25.1µM*,-13.0%
Cc1ccc(-c2nc(CS(=O)CC(=O)NCc3ccccc3)c(C)o2)cc1 (stereo unspecified),-2.2%,-10.8,-2.1%,-3.8%,-1.0%
Nc1ccccc1-c1n[nH]c(=S)s1,.,.,.,?,-24.3%[46 µM]
O=C(CC1N=C2c3ccccc3N=C(SCc3ccccc3F)N2C1=O)NCCc1ccccc1 (stereo unspecified),.,.,.,.,-3.9%[46 µM]
O=C(O)c1ccc(Cl)c(NC(=S)NC(=O)c2ccccc2[N+](=O)[O-])c1,.,.,.,22.4µM*,.
Cn1cc(C=O)c2cc(F)ccc21,.,.,.,2.24µM*,.
CC(C(=O)Nc1cc([N+](=O)[O-])ccc1Cl)N1CCN(c2ccc(O)cc2)CC1 (stereo unspecified),-4.7%,-85.2*,-5.4%,7.08µM*,?
COc1cccc(-c2nc(NCc3cccs3)c3ccccc3n2)c1,.,.,.,-5.9%,?
Cc1c(Cl)cccc1NC(=O)C(=O)NCCc1csc(-c2ccc(C(F)(F)F)cc2)n1,.,.,.,.,12.8%[46 µM]
CCNC(=S)NNC(=O)c1csc2c1CCC(C)C2 (stereo unspecified),-4.8%,-12.8,-10.1%,-5.9%,-1.4%
Cc1cc(C)nc(SC2=CS(=O)(=O)c3ccccc32)n1,-2.3%,-16.0,-21.8%,-12.7%,?
COc1ccc(NC(=O)c2ccc3c(=O)n(Cc4ccco4)c(=S)[nH]c3c2)c(OC)c1,-1.4%,-3.6,-7.8%,0.891µM*,9.5%
COC(=O)c1sc(NC(=S)NC(=O)c2cccc(C)c2)nc1C,-1.0%,13.3,-3.9%,3.3%,-1.6%
Cc1ccc(C(=O)Nc2ncc3c(n2)CC(c2ccco2)CC3=O)cc1 (stereo unspecified),-7.5%,5.1,-5.8%,?,9.7%
COc1ccc(C(=O)c2sc3nc(C)cc(-c4cccs4)c3c2N)cc1,-8.2%,?,-20.7%,-12.0%,?
O=C(Nc1ccc(C(=O)OCc2cc(=O)n3nc(C4CC4)sc3n2)cc1)c1cccc(F)c1,.,.,.,.,-8.6%[46 µM]
O=C(CC1C(=O)NCCN1CC1CCCCC1)NCc1ccc(F)cc1F (stereo unspecified),.,.,.,10.4%,3.5%[46 µM]
CCC(C)/C(C)=N/NC(=O)c1ccc(COc2ccc(Cl)c(C)c2)cc1 (stereo unspecified),-2.5%,-134.0*,-14.7%,12.6µM*,-8.8%
Cc1cccc(NC(=O)Cc2coc3ccc4ccccc4c23)n1,-6.7%,11.0,15.8µM*,-3.7%,?
COc1ccc2c(c1)[C@]1(C)CCC(=O)C[C@H]1CC2,7.1%,.,-12.4%,2.82µM*,3.3%
Cc1cccc(CNC(=O)Cn2c(-c3cccs3)cc3ccccc32)c1,.,.,.,.,-0.4%[46 µM]
O=C(CNC(c1ccccc1)c1ccccc1)Nc1cc([N+](=O)[O-])ccc1Cl,2.4%,-12.0,-28.9%,7.08µM*,?
CCCCCCC1Cc2cc(OC)c(OC)cc2C(C(C(=O)OCC)C(=O)OCC)O1 (stereo unspecified),.,.,.,9.8%[13.5 µM],.
CCCc1nnc(NC(=O)c2c(O)c3c([nH]c2=O)CCCC3)s1,0.3%,-113.7*,-11.4%,9.2%,?
SMILES,12-hLO inh,PNC inhibitor,HPGD inh,ALDH1A1 block,LMNA splice mod
CN(C(=O)c1ccccc1)c1ccc(OCC(=O)NC2CCS(=O)(=O)C2)cc1 (stereo unspecified),-2.2%,-12.8,-14.8%,14.1µM*,-9.0%
Cc1cc(C)n(CC(O)CN2C(=O)NC(C)(C)C2=O)n1 (stereo unspecified),-0.8%,-106.5*,-14.6%,-6.7%,-0.1%
CCOC(=O)N1CCC(N2C(=O)c3ccc(C(=O)NCc4ccco4)cc3C2=O)CC1,4.5%,-119.3*,-12.5%,11.9µM*,-6.7%
O=C(c1cnccn1)N1CCC2(CCCN(c3ccncc3)C2)CC1,-1.5%,.,-0.2%,3.9%,.
Cc1cc(C)c2[nH]c(=O)c(CN(Cc3ccco3)C(=O)c3cccs3)cc2c1,-0.8%,-20.3,?,17.8µM*,8.7%
COC(=O)C(NC(=O)COc1ccccc1)(Nc1nc2c(s1)CCCC2)C(F)(F)F (stereo unspecified),-0.5%,-13.5,35.5µM*,-2.6%,-11.2%
O=C1CC(Nc2ccc(N3CCOCC3)cc2)C(=O)N1c1cccc(C(F)(F)F)c1 (stereo unspecified),?,22.2,-26.8%,8.91µM*,-9.2%
CN1CCN(S(=O)(=O)c2ccc(NC(=S)NC(=O)c3ccc(Cl)cc3)cc2)CC1,?,7.8,.,-10.1%,?
O=C(COC(=O)c1ccccn1)NC12CC3CC(CC(C3)C1)C2,1.2%,30.2,0.1%,6.7%,5.0%
N#Cc1c(-c2cccs2)nc(SCC(=O)c2cccs2)[nH]c1=O,-2.5%,10.6,15.8µM*,-1.7%,-2.8%
Cc1cc(C)c2c(N)c3cccc(C)c3nc2n1,-0.3%,-92.1*,?,?,?
COCCNC(=O)CN(C(=O)Cn1nnc2ccccc21)c1ccc(C)c(F)c1,1.3%,-118.8*,-0.9%,3.4%,-5.1%
CCCCCOc1ccc2oc(=O)c3c(c2c1)CCCN3C(=O)CN1CCCC(C(=O)OCC)C1 (stereo unspecified),3.7%,39.7,-12.0%,25.1µM*,-14.2%
COc1ccc(CNC(=O)c2cc(=O)[nH]c3ccc(S(=O)(=O)N4CCCC4)cc23)c(OC)c1,.,.,.,.,-9.3%[46 µM]
COc1ccc(Cc2noc(CN3CCN(Cc4cccc(Cl)c4)CC3)n2)cc1OC,.,.,.,8.91µM*,.
CC1CCc2nc(NC(=O)Cc3cccs3)sc2C1 (stereo unspecified),-7.7%,?,-24.4%,20µM*,0.3%
Cc1c(C(=O)OCC(C)C)[nH]c2c1C(=O)CC(c1ccco1)C2 (stereo unspecified),-9.1%,-88.2*,-26.1%,11.2µM*,?
CCOC(=O)N1CCN(S(=O)(=O)c2ccc(OC)c(Cl)c2Cl)CC1,-1.3%,17.1,-17.8%,?,?
CN(C)c1ccc(/C=N/N=C2/NC(=O)/C(=C/c3ccc([N+](=O)[O-])cc3)S2)cc1,-3.4%,-9.1,-25.1%,25.1µM*,?
CC(C)(C)OC(=O)N1CCC(c2c(C(=O)NC3CCCCC3)cnn2-c2cccc(Cl)c2)CC1,.,.,.,.,3.9%[46 µM]
O=C(Oc1ccccc1-c1csnn1)c1cccs1,.,.,.,17.8µM*,11.5%[46 µM]
O=c1c(-c2cc(F)cc(F)c2)nc2cnc(N3CCOCC3)nc2n1C[C@H]1CCCO1,.,.,.,?,1.9%
COc1ccccc1NC1=CC(=O)CC(c2ccccc2)C1 (stereo unspecified),-1.6%,-96.0*,-5.6%,-14.0%,?
CCOC(=O)C1(CCc2ccccc2)CCN(C(=O)CCn2cncn2)CC1,.,.,.,-1.5%,.
N#C/C(=C\c1ccc(C#N)cc1)C(=O)N1CCCC1,.,.,.,7.94µM*,-33.3%[46 µM]
O=C(c1ccccc1)c1ccc(C(=O)N2CCOCC2)cc1,-0.2%,-29.5,7.94µM*,-4.4%,1.6%
